According to PubChem BioAssay AID686979 (National Center for Advancing Translational Sciences (NCATS), 2013):
The campaign covered roughly 420,000 compounds. About 50,000 (12%) were called active. Entries that show only a call come without a potency. Another 26% or so got no clear call; they are omitted. Calls come from the whole dose curve; as a rule, active = well fitted inhibition curve with a large enough effect; inconclusive = small, poorly fitted or top-dose-only effect; inactive = flat fitted curve, though single readings scatter. Many of the other results were omitted from the sample, so actives are more common in it than they were.

experiment: qHTS for Inhibitors of human tyrosyl-DNA phosphodiesterase 1 (TDP1): qHTS in cells in presence of CPT; conditions: chicken DT40 Tdp1-/-;hTDP1 cells + 20 nM CPT, ATP luminescence, 48 h; series mostly up to 46.2 µM; note: nearly all actives have a fitted effect of over 55% in size
In short: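 Cell growth measured by CellTiter-Glo luminescence after a minimum 48 h, 37 C compound exposure with 20 nM CPT in Tdp1-knockout DT40 cells stably expressing hTDP1, seeded 400/well; qHTS titration format.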
Potency is the fitted concentration of half-maximal effect.

SMILES	Potency
CC(C)c1ccc(C2C(C(=O)c3ccco3)=C(O)C(=O)N2CC2CCCO2)cc1 (centres undefined)	20.6 µM (active)
CC1=C(N2CCN(c3ncccn3)CC2)CCC1=O	inactive
CCCn1c2ccccc2c2cnn(CC(=O)NCCCOC(C)C)c(=O)c21	23.1 µM (active)
Cc1cccc(NC(=S)N(CCN(C)C)C(C)c2ccco2)c1 (centres undefined)	inactive
O=C(NC(=S)Nc1ccc(Cl)cc1Cl)C1CC1	20.6 µM (active)
Cn1c(C(=O)O)ccc1S(=O)(=O)N(Cc1ccccc1)Cc1ccccc1	inactive
CCC1CCCCN1C(=O)CSc1nc2c(c(=O)n(C)c(=O)n2C)n1C (centres undefined)	inactive
CN1CC(=O)N=C1N	inactive
COC(=O)C1=C(C(=O)OC)C2(OC1c1ccc(Br)cc1)C(=O)c1ccccc1C2=O (centres undefined)	inactive
O=C(O)CN1CCN(C(c2ccccc2)c2ccccc2)CC1	inactive
O=C(C[C@H]1C[C@@H]2c3cc(NC(=O)C4CCC4)ccc3O[C@@H]2[C@H](CO)O1)NC1CCCCC1	inactive
CCOC(=O)c1c(NC(=O)c2cccs2)sc(C)c1C	inactive
CCCCN1CC(COCc2ccccc2)OCCS1(=O)=O (centres undefined)	inactive
COc1ccccc1OCC(=O)Nc1nnc2n1CCS2	inactive
CC(=O)NN=C(C)c1ccc(NC(=O)C2CC2)cc1	inactive
CCOC(=O)c1ccc(NC(=O)Cn2c(=O)cc(C)c3c(C)nn(-c4cccc(F)c4)c32)cc1	inactive
CCc1ccccc1N1C(=O)C2C3CC(=O)C(c4ccccc43)C2C1=O (centres undefined)	inactive
O=C(Cc1ccc(NC(=O)C2CCCN(C(=O)C3CCCCC3)C2)cc1)Nc1cccc(C(=O)N2CCCCC2)c1 (centres undefined)	inactive
Nc1cc(N2CCCCCC2)c2nonc2c1[N+](=O)[O-]	inactive
CCOC(=O)c1csc(NC(=O)c2ccc(S(=O)(=O)N3CCCC3)cc2)n1	inactive
CC(C)Cc1ccc(C(C)C(=N)N)cc1 (centres undefined)	7.31 µM (active)
CC1CCN(c2ccc([N+](=O)[O-])cc2C(N)=O)CC1	inactive
CCN(CC)CCCNC(=O)COc1ccc2oc3c(c2c1)CCCC3	inactive
Cc1ccc(C(=O)N2CCCC(c3ccccc3)=N2)cc1	inactive
Cc1ccccc1CNC(=O)CCC(=O)N1Cc2ccccc2Oc2ncccc21	inactive

SMILES	Potency
COc1cc(Cl)c(NC(=O)CC(C)S(=O)(=O)c2cc3c(cc2C)NC(=O)CO3)c(OC)c1 (centres undefined)	inactive
Cc1ccc2c(c1)C1CN(C)CCC1N2C(=S)Nc1ccc(OC(F)F)cc1 (centres undefined)	inactive
COc1cc(N2C(=O)CSC2=S)cc(OC)c1OC	inactive
Cc1cccc(S(=O)(=O)N(C)C[C@H]2OCc3cnnn3CCCC(=O)N([C@@H](C)CO)C[C@H]2C)c1	inactive
Cc1nc(-c2ccc(F)cc2)c(CC(=O)Nc2cccc(S(=O)(=O)N3CCOCC3)c2)s1	inactive
Cc1cccc(-c2noc(-c3ccc(F)cc3)n2)c1	inactive
CC(=O)Nc1cncc(-c2ccccc2CO)n1	inactive
COc1ccc(N2CCN(C(=O)CNS(=O)(=O)c3ccc(C)c(C)c3)CC2)cc1	inactive
CC(=O)c1nn(-c2ccc(OC(F)(F)F)cc2)nc1Nc1ccccc1	inactive
CN(Cc1cn(Cc2ccc(C(F)(F)F)cc2)nn1)C1CN(Cc2cn(Cc3ccc(C(F)(F)F)cc3)nn2)S(=O)(=O)C1 (centres undefined)	6.51 µM (active)
NC(=O)C1CCCN(CC(=O)N2CCN(c3ccccc3)CC2)C1 (centres undefined)	inactive
O=[N+]([O-])/C=C/c1ccc2c(ccn2Cc2ccccc2)c1	3.26 µM (active)
NC(=O)N/N=C\c1cccs1	inactive
COc1ccc(NC(=O)C2Cc3c(-c4ccc5c(c4)OCO5)ccnc3O2)cn1 (centres undefined)	4.11 µM (active)
Cc1ccc(S(=O)(=O)N2CCN(C(=O)COC(=O)CNC(=O)c3ccc(C(C)(C)C)cc3)CC2)c(C)c1	inactive
Cc1ccc(C)c(C(=O)N2CCC(n3nccc3NC(=O)C3CC3)CC2)c1	inactive
CCNc1nc(NCC)nc(N/N=C/c2ccc(O)c(OC)c2)n1	inactive
CCc1ccc(-c2nn(-c3ccccc3C)cc2C(=O)N2CCN(C3CCS(=O)(=O)C3)CC2)cc1 (centres undefined)	inactive
CC1(C)CC(=O)C=C(Nc2ccccc2)C1	inactive
Cc1ccc(S(=O)(=O)N(C)C)cc1NC(=O)COC(=O)/C=C/c1cccs1	inactive
Cc1noc(C)c1S(=O)(=O)N(C)C[C@H]1Oc2ccc(NC(=O)C3CCCCC3)cc2C(=O)N([C@H](C)CO)C[C@@H]1C	inactive
Cc1ccc2nc(-c3ccc(Br)cc3)cn2c1	inactive
COC(=O)c1ccccc1C(=O)NCc1nc(N2CCCC2)c2cccc(C)c2n1	inactive
Cc1cc(Br)cn2c(Cc3ccccc3C(F)(F)F)c(C3CCCCC3)nc12	inactive
COc1ccc(CCNc2ncnc3nc[nH]c23)cc1OC	18.4 µM (active)

SMILES	Potency
CN(CC(=O)Nc1cccc(F)c1)CC(=O)Nc1cccc([N+](=O)[O-])c1	inactive
CCNC(=O)CCc1nc(-c2ccc(C(C)(C)C)cc2)no1	16.4 µM (active)
CC(=C/c1ccccc1)/C=N/NC(=O)c1cc(C)oc1C	inactive
Cc1cccc(N(C)C(=O)c2cc3c(=O)[nH]c4ccc(C)cc4c3s2)c1	2.06 µM (active)
COC(C(=O)NCc1ccccc1C)c1ccccc1 (centres undefined)	inactive
Cc1ccc(-n2nc(CO)c(C(=O)NCCc3ccccc3)n2)cc1	inactive
Cc1ccccc1NC(=O)Cn1c(=O)n(CCCCC(=O)NCc2ccccc2Cl)c(=O)c2ccccc21	inactive
O=C(COc1ccc(F)cc1)N(CC1=CCS(=O)(=O)C1)c1ccccc1	inactive
O=C(N/N=C/c1ccccn1)c1ccc(S(=O)(=O)N2CCCCCC2)cc1	inactive
O=C(NCc1ccco1)c1cccn2c(=O)c3c4c(sc3nc12)CCCC4	9.2 µM (active)
Cc1ccc(NC(=S)NC2CCCC2)cc1	inactive
COC(=O)c1ccc(OC)c(Cn2c(=O)n(Cc3ccccc3)c(=O)c3c2c2cc(OC)ccc2n3C)c1	inactive
COn1c(-c2ccc(Cl)cc2Cl)nc2ncccc21	inactive
O=C(O)c1cc([N+](=O)[O-])c(Nc2cccc3ccccc23)c([N+](=O)[O-])c1	inactive
Cc1ccc(SCC(=O)N2CCN(c3ccc(F)cc3)CC2)cc1	inactive
CCc1ccccc1NC(=O)c1ccc2c(c1)CCN2S(C)(=O)=O	inactive
C=CC[C@@H](CC(=O)N[C@H](CO)Cc1ccccc1)C(=O)N[C@H](C)COC(=O)[C@@H](CC=C)Cc1ccc(F)cc1	20.6 µM (active)
COc1cccc(CNC(=O)C(NS(=O)(=O)c2ccc3nc(C)sc3c2)C(C)C)c1 (centres undefined)	inactive
CCC1(C)COC(c2ccc(OC)c(OC)c2)OC1 (centres undefined)	inactive
COc1cc(OC)cc(C(=O)N[C@H](C(=O)Nc2nc3ccccc3[nH]2)C(C)C)c1	1.64 µM (active)
COc1ccc(C)cc1NC(=O)CCCN1C(=O)NC(C)(C)C1=O	inactive
C/C(=N\N1CCN(Cc2ccc(C)cc2)CC1)c1ccco1	inactive
CCOc1ccc(N(CC(=O)Nc2cccc(OC)c2)S(C)(=O)=O)cc1	inactive
CCOC(=O)N1CCC(N2Cc3cccc(C(=O)Nc4ccc(S(=O)(=O)N(CC)CC)cc4)c3C2=O)CC1	inactive
Cc1cc(C)cc(NC(=O)C(OC(=O)c2ccc(O)cc2)c2ccccc2)c1 (centres undefined)	inactive

SMILES	Potency
CN1C(=O)c2[nH]nc(-c3ccc(F)cc3)c2C1c1ccccn1 (centres undefined)	inactive
CC(NC(=O)Nc1ccc2c(c1)OCO2)c1ccncc1 (centres undefined)	inactive
CN1CCC[C@@H]1CCO[C@](C)(c1ccccc1)c1ccc(Cl)cc1	21.1 µM (active)
N#C[C@]1(S(=O)(=O)c2ccccc2)C[C@@H]2ON=C(c3cccc(Br)c3)[C@@H]2C1	9.2 µM (active)
Clc1ccc(Cn2ncc3c(NCc4cccnc4)ncnc32)cc1	20.6 µM (active)
O=C(O)CCCN1C(=O)C2C3c4ccccc4C(c4ccccc43)[C@@H]2C1=O (some centres undefined)	inactive
Nn1c(SCC(=O)NC2CCCC2)nnc1-c1ccccc1F	inactive
Cc1ccc(-c2noc(-c3nnn(-c4cccc(C(F)(F)F)c4)c3N)n2)cc1	inactive
O[C@H]1CN(Cc2cccs2)[C@@H](c2ccc(Cl)cc2)C[C@@H]1n1cc(C2CC2)nn1	inactive
CC(=O)NCCC(=O)Nc1nc(C)c(Cc2ccc3c(c2)OCO3)s1	inactive
CCOC(=O)c1ccc(S(=O)(=O)N(CCO)Cc2cc3cc(OC)c(OC)cc3[nH]c2=O)cc1	inactive
Cc1ccn2c(=O)c(C(=O)NCCC3=CCCCC3)c(O)nc2c1	23.1 µM (active)
CCc1ccc(CNCc2c(C(=O)O)n(Cc3ccc(F)cc3Cl)c3cc(OC)ccc23)cc1	11.6 µM (active)
Cc1c(Br)ccc(NC(=O)COc2ccccc2C(N)=O)c1C	inactive
Cc1ccc(S(=O)(=O)N2C[C@@H]3CCCC[C@@H]3[C@@H](C)[C@H]2c2cn(Cc3ccccc3)c3ccc(F)cc23)cc1	6.51 µM (active)
NS(=O)(=O)c1ccc(NC(=O)CSc2nnc3c(n2)[nH]c2ccccc23)cc1	inactive
Cc1cc(C(C)(C)C)cc(C)c1N	inactive
COc1ccccc1CN1CCN(Cc2cc(OC)c(OC)cc2OC)CC1	inactive
O=C(CCCN1C(=O)c2ccccc2C1=O)Oc1ccc(Cl)cc1	inactive
CC(C)N1C(=O)c2ccccc2NC(=O)C1C(=O)NCc1cccs1 (centres undefined)	inactive
COc1ccc(C(=O)NC(=S)NNC(=O)CCc2ccccc2)cc1	8.2 µM (active)
O=S(=O)(NCCS(=O)(=O)N1CCN(c2ccccc2)CC1)c1ccc(Cl)cc1	inactive
Cc1cccc(N2O[C@H]3C=CC2CCCC3)n1	inactive
N#Cc1nc(COc2ccc(-c3ccccc3)cc2)oc1NCc1cccnc1	6.51 µM (active)
